Results: PubChem BioAssay (Tox21)
Inconclusive results are not listed. Activity calls are given as the source filed them. Unless noted, calls follow the shape of the dose curve; as a rule, active = well fitted curve in the direction sought with a large enough effect in the repeat runs; inconclusive = weak or mixed curves; inactive = no such curve, though single readings can be large; an effect the other way counts as inactive or inconclusive.

Legend:
[1] = qHTS assay to identify small molecule agonists of the peroxisome proliferator-activated receptor delta (PPARd) signaling pathway - cell viability counter screen (AID 743211); also: nearly all actives have a fitted effect of over 55% in size; also: potency is read from the fitted curve at half-maximal effect
Outline: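 PPARd-bla HEK293H cells (3000/well) were pre-incubated 5 h at 37 C, then exposed to compound for 17 h at 37 C. After 2 h with LiveBLAzer substrate, CellTiter-Glo was added to the same wells; luminescence read after 30 min at room temperature.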

[2] = target: Peroxisome proliferator-activated receptor delta (Homo sapiens) (UniProt Q03181); assay: qHTS assay to identify small molecule agonists of the peroxisome proliferator-activated receptor delta (PPARd) signaling pathway (AID 743212; calls by dose curve)
Peroxisome proliferator-activated receptor delta (Homo sapiens), sequence (Q03181 whole entry, looked up): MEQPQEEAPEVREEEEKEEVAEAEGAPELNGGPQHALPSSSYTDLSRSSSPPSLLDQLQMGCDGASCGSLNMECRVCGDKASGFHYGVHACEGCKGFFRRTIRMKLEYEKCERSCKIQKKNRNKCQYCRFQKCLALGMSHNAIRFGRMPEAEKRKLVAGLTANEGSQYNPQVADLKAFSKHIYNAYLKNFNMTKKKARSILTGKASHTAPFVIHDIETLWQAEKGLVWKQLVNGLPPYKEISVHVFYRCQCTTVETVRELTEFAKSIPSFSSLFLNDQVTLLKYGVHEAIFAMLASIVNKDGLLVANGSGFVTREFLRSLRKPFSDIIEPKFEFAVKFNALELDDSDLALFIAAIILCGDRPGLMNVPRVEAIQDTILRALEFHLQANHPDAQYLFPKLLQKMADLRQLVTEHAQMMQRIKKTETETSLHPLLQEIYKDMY
Outline: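 A PPARd-bla HEK293H line with beta-lactamase under an Upstream Activator Sequence is treated with compounds at 37 C. Substrate loading for 2 h at room temperature precedes the fluorescence measurement.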

[3] = target: Peroxisome proliferator-activated receptor delta (Homo sapiens) (UniProt Q03181); assay: qHTS assay to identify small molecule antagonists of the peroxisome proliferator-activated receptor delta (PPARd) signaling pathway (AID 743215; active = well fitted inhibition curve with a large enough effect in the signal ratio in the repeat runs, not every such curve was filed as active; the % refers to the signal ratio; also: potency is read from the fitted curve at half-maximal effect)
Outline: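 HEK293H UAS-bla, PPARd; agonist L165041 300 nM final with cpd in DMSO; 37 C 17 h; FRET substrate, RT 2 h; fluorescence intensity.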

[4] = qHTS assay to identify small molecule antagonists of the farnesoid-X-receptor (FXR) signaling pathway - cell viability counter screen (AID 743221; active = well fitted cell-killing curve with a large enough effect in the repeat runs, not every such curve was filed as active; also: nearly all actives have a fitted effect of over 50% in size)
Outline: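 GeneBLAzer FXR-UAS-bla HEK 293T cells, compound plus chenodeoxycholic acid (50 uM final), 16 h at 37 C. CellTiter-Glo added to the same wells after the beta-lactamase read; luminescence read after 30 min at room temperature as viability.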

[5] = target: Vitamin D3 receptor (Homo sapiens) (UniProt P11473); assay: qHTS assay to identify small molecule agonists of the vitamin D receptor (VDR) signaling pathway (AID 743222; calls by dose curve)
Vitamin D3 receptor (Homo sapiens), sequence (P11473 whole entry, looked up): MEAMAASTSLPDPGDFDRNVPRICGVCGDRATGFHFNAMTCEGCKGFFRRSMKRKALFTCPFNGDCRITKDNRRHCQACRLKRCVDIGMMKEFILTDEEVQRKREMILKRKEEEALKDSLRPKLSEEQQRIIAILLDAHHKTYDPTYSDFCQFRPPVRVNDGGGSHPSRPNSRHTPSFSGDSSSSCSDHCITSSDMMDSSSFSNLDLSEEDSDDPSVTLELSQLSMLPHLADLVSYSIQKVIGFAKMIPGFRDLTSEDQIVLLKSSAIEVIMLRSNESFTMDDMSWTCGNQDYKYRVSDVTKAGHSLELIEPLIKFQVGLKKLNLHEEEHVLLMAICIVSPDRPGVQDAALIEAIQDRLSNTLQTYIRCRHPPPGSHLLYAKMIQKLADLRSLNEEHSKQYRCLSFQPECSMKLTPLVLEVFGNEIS
Outline: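 In VDR-bla cells, compound-induced beta-lactamase expression is quantified by FRET substrate fluorescence. Treatment lasts 16 h at 37C; substrate develops 2 h at room temperature.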

[6] = qHTS assay to identify small molecule agonists of the vitamin D receptor (VDR) signaling pathway - cell viability counter screen (AID 743224); also: nearly all actives have a fitted effect of over 50% in size; also: potency is read from the fitted curve at half-maximal effect
Outline: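 Plated VDR-bla cells (4 h, 37C) received compound, incubated 16 h, then LiveBLAzer substrate 2 h RT; CellTiter-Glo added afterwards, luminescence read at 30 min.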

[7] = qHTS assay to identify small molecule agonists of the endoplasmic reticulum stress response signaling pathway - cell viability counter screen (AID 1159517; calls by dose curve; also: nearly all actives have a fitted effect of over 50% in size; also: potency is read from the fitted curve at half-maximal effect)
Outline: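 CellTiter-Glo was added to wells already read for beta-lactamase FRET, and luminescence was recorded 30 min later. Cells: ESRE-bla HeLa, 1,500 per well, compound exposure 5 hr at 37 C.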

[8] = qHTS assay to identify small molecule antagonists of the retinoid-related orphan receptor gamma (ROR-gamma) signaling pathway - cell viability counter screen (AID 1159520); also: nearly all actives have a fitted effect of over 50% in size; also: potency is read from the fitted curve at half-maximal effect
Outline: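 Tet-on ROR gamma CHO cells (1,000/well) were plated 4 hr, given compounds in DMSO for 2 hr at 37 C, then induced with 1 uM final doxycycline for 16 hr. Viability was read as ATP by CellTiter-Glo luminescence after 30 min.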

[9] = target: Nuclear receptor ROR-gamma (Homo sapiens) (UniProt P51449); assay: qHTS assay to identify small molecule antagonists of the retinoid-related orphan receptor gamma (ROR-gamma) signaling pathway (AID 1159521; also: nearly all actives have a fitted effect of over 50% in size; also: potency is read from the fitted curve at half-maximal effect)
Outline: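 Tet-on ROR-gamma CHO cells with ROR response element-luciferase reporter; compounds added 2 hr before 1 uM doxycycline induction, then 16 hr at 37 C. Antagonism scored as decreased ONE-Glo luminescence.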

[10] = qHTS assay to identify small molecule antagonists of the peroxisome proliferator-activated receptor delta (PPARd) signaling pathway - cell viability counter screen (AID 743213); also: nearly all actives have a fitted effect of over 50% in size; also: potency is read from the fitted curve at half-maximal effect
Outline: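 Agonist-stimulated (L165041, 300 nM final) HEK293H PPARd UAS-bla cells are exposed to compounds for 17 h at 37 C, and ATP-based luminescence (CellTiter-Glo) from the same wells reports cytotoxicity.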

[11] = qHTS assay to identify small molecule agonists of the farnesoid-X-receptor (FXR) signaling pathway - cell viability counter screen (AID 743218); also: nearly all actives have a fitted effect of over 45% in size; also: potency is read from the fitted curve at half-maximal effect
Outline: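 Parallel cytotoxicity test: compound-treated (16 h, 37 C) HEK 293T FXR-bla reporter cells were lysed with CellTiter-Glo and luminescence recorded.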

[12] = qHTS assay to identify small molecule antagonists of the vitamin D receptor (VDR) signaling pathway - cell viability counter screen (AID 743225); also: nearly all actives have a fitted effect of over 50% in size; also: potency is read from the fitted curve at half-maximal effect
Outline: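 VDR-UAS-bla HEK 293T cells were plated and incubated 4 h at 37C, then dosed with compound plus 3 nM (final) 1-alpha,25-dihydroxyvitamin D3 for 16 h. After the 2 h beta-lactamase read, viability in the same wells was read as CellTiter-Glo luminescence after 30 min at room temperature.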

[13] = qHTS assay to identify small molecule agonists of the AP-1 signaling pathway - cell viability counter screen (AID 1159525; calls by dose curve; also: nearly all actives have a fitted effect of over 55% in size)
Outline: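 ME-180 AP-1-bla, 2500 cells/well, Opti-MEM + 0.5% dialyzed FBS; overnight 37 °C; cpd 15-pt titration, 5 h 37 °C; CellTiter-Glo 30 min RT; luminescence read; normalised to TOAB and DMSO controls.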

[14] = qHTS assay to identify small molecule agonists of the AP-1 signaling pathway (AID 1159526; calls by dose curve)
[15] = target: Bile acid receptor (Homo sapiens) (UniProt Q96RI1); assay: qHTS assay to identify small molecule antagonists of the farnesoid-X-receptor (FXR) signaling pathway (AID 743217; active = well fitted inhibition curve with a large enough effect in the signal ratio in the repeat runs, not every such curve was filed as active; the % refers to the signal ratio)
Bile acid receptor (Homo sapiens), sequence (Q96RI1 whole entry, looked up): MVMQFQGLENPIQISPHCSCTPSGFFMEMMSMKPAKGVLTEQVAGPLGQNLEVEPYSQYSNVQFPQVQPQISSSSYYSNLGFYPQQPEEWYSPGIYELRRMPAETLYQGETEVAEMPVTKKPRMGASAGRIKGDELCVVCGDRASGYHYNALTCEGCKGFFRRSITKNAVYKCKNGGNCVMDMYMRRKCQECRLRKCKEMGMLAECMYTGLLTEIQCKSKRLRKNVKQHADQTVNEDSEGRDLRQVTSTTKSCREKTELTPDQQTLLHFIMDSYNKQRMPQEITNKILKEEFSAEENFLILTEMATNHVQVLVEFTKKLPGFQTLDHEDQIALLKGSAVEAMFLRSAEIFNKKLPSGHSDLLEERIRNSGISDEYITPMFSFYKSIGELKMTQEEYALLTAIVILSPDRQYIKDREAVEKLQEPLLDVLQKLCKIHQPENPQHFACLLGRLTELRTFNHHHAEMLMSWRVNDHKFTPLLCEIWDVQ
Outline: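 GeneBLAzer FXR-UAS-bla HEK 293T, CDCA-stimulated (50 uM final). Compound treatment 16 h, 37 °C. Detection: beta-lactamase cleavage of B/G FRET substrate, fluorescence.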

[16] = qHTS assay to identify small molecule agonists of the endoplasmic reticulum stress response signaling pathway (AID 1159516; active = well fitted activation curve with a large enough effect in the signal ratio in the repeat runs, not every such curve was filed as active; the % refers to the signal ratio)
Outline: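 An ESRE-bla HeLa cell assay: compounds were pin-transferred from DMSO onto overnight-plated cells and left 5 hr at 37 C. Substrate was then loaded for 2 hr at room temperature before reading fluorescence at 460 nm and 530 nm.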

[17] = target: Retinoic acid receptor RXR-alpha (Homo sapiens) (UniProt P19793); assay: qHTS assay to identify small molecule agonists of the RXR signaling pathway (AID 1159527; calls by dose curve; also: nearly all actives have a fitted effect of over 35% in size)
Retinoic acid receptor RXR-alpha (Homo sapiens), sequence (P19793 whole entry, looked up): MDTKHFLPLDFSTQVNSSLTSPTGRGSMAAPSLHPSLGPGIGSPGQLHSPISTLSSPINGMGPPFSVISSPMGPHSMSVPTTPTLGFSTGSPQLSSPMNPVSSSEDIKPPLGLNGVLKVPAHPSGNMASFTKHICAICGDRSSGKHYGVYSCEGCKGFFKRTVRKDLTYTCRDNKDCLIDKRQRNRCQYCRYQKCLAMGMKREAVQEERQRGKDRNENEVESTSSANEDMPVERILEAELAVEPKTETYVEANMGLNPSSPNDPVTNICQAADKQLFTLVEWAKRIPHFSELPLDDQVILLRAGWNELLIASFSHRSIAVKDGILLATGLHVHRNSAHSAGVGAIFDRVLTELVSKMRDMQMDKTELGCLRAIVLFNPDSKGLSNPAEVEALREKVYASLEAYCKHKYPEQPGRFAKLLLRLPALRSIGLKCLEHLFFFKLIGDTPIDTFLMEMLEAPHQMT
Outline: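 GeneBLAzer RXR-alpha-UAS-bla HEK 293T cells in 2% charcoal-stripped FBS medium were exposed to compounds for 16 hr at 37 C in agonist mode. Beta-lactamase reporter read as 460/530 nm FRET ratio after 2 hr substrate loading.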

[18] = target: Bile acid receptor (Homo sapiens) (UniProt Q96RI1); assay: qHTS assay to identify small molecule agonists of the farnesoid-X-receptor (FXR) signaling pathway (AID 743220; active = well fitted activation curve with a large enough effect in the signal ratio in the repeat runs, not every such curve was filed as active; the % refers to the signal ratio)
Outline: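 Beta-lactamase reporter under UAS control in GeneBLAzer FXR HEK 293T cells (5000/well) measured with LiveBLAzer FRET substrate after 2 h at room temperature. Compound exposure lasted 16 h at 37C.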

[19] = target: Vitamin D3 receptor (Homo sapiens) (UniProt P11473); assay: qHTS assay to identify small molecule antagonists of the vitamin D receptor (VDR) signaling pathway (AID 743223; active = well fitted inhibition curve with a large enough effect in the signal ratio in the repeat runs, not every such curve was filed as active; the % refers to the signal ratio)
Outline: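 VDR-bla cells were treated with compound plus 3 nM final 1alpha,25-dihydroxyvitamin D3 for 16 h at 37C. Beta-lactamase reporter read by B/G FRET substrate fluorescence after 2 h at room temperature. qHTS format.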

Measured: Potency

Clc1ccc(CO/N=C(\Cn2ccnc2)c2ccc(Cl)cc2Cl)c(Cl)c1
inactive: [1] | [2] | [3] | [4] | [5] | [6]
active: [7] 23.9 µM | [8] 26.6 µM | [9] 26.6 µM

O=C(NC(=O)c1c(F)cccc1F)Nc1cc(Cl)c(OC(F)(F)C(F)F)c(Cl)c1
not listed: [2] | [4] | [5] | [15] | [16] | [17] | [18] | [19]
inactive: all other assays above

O=C(CBr)c1ccc(O)cc1
active: [9] 48.6 µM
not listed: [2] | [3] | [6] | [8] | [14] | [18] | [19]
inactive: all other assays above

C[C@]12Cc3nonc3C[C@@H]1CC[C@@H]1[C@@H]2CC[C@@]2(C)[C@H]1CC[C@]2(C)O
active: [9] 7.5 µM
inactive: [2] | [3] | [15] | [11] | [18] | [4] | [5] | [19] | [6] | [16]

Cc1cc(C)c(C2=C(OC(=O)CC(C)(C)C)C3(CCCC3)OC2=O)c(C)c1
not listed: [1] | [5] | [8] | [19]
inactive: all other assays above

CC(C)(C)C(O)C(Oc1ccc(-c2ccccc2)cc1)n1cncn1 (configuration not stated)
active: [9] 27.3 µM
inactive: [8] | [13]

C=CC(=O)N(C)C
inactive: [8] | [9] | [13] | [14] | [17]

CCOC(=O)c1ccccc1S(=O)(=O)NC(=O)Nc1nc(Cl)cc(OC)n1
inactive: [8] | [9] | [13] | [14] | [17]

c1cc[c]([Sb]([c]2ccccc2)[c]2ccccc2)cc1
inactive: [8]
active: [9] 61.1 µM

Cl/C=C\CCl
inactive: [8] | [9] | [13] | [14] | [17]

Cc1ccc(CCl)cc1
inactive: [8] | [9] | [13] | [14] | [17]

Oc1ccc(C2(c3ccc(O)cc3)CCCCC2)cc1
active: [1] 41.3 µM | [10] 46.4 µM | [3] 46.4 µM | [11] 23.2 µM | [6] 46.4 µM | [12] 36.8 µM | [7] 46.4 µM
inactive: [2] | [18]
